Screening data as filed in PubChem BioAssay.
HCMV antiviral = qHTS Assay for inhibitors of the human cytomegalovirus (HCMV); HFF cells, HCMV-luciferase reporter, 72 h; hits give low values; activity change, negative = inhibition, % at 57.5 µM; 410,000 compounds, 4.5% hits; AID 1259415, 2018; in the data active means activity change below about -60%; inconclusive means no clear call, values can overlap the other calls; inactive means above about -39%
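After 16 h attachment at 37C, HFF cells received test compound and HCMV-luciferase (1 PFU/cell); reporter luminescence read 72 h later, data normalized against buffer-only and known inhibitor Salinomycin.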
LASV entry inh = qHTS for Inhibitors of binding or entry into cells for Lassa Virus | Lassa virus pseudotype entry inhibition, cell reporter | 300,000 compounds, 1.2% hits | AID 540256, 2011 | Potency, µM (highest dose often 37.9 µM), actives largely listed as inhibitors; calls by dose curve; tested in HEK293 cells; further: nearly all actives have a fitted effect of over 50% in size
HCV inhibitor = qHTS Assay for Inhibitors of Hepatitis C Virus (HCV) | Potency, µM (series often up to 41.8 µM), most hits filed as inhibitors | Huh7.5.1 HCVcc-Cre infection, luciferase reporter, 44 h | 340,000 compounds, 3.4% hits
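Cells (1,000/well) were plated 4 h before compound, then infected with HCVcc-Cre virus (~0.5 moi). After 44 h further culture, infection was read as luciferase luminescence following a 15 min substrate incubation at room temperature.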
FMDV inh = High Throughput Screening for Foot and Mouth Disease Virus Antivirals; FMDV antiviral cell-based qHTS; Potency, µM (top dose mostly 57.9 µM), hits mostly inhibitors; 410,000 compounds, 1.2% hits; AID 1159524, 2015; calls by dose curve; tested in HEK293T cells; further: read-out not given here; nearly all actives have a fitted effect of over 45% in size
MARV entry inh = qHTS for inhibitors of binding or entry into cells for Marburg Virus. Marburg virus pseudotyped entry inhibition, cell reporter. Potency, µM (top dose mostly 37.8 µM), usual class: inhibitors. 300,000 compounds, 1.8% hits. AID 540276, 2011; calls by dose curve; tested in HEK293 cells
HCV inh confirm = qHTS Assay for Inhibitors of Hepatitis C Virus (HCV): Confirmation Assay for Cherry-picked Compounds; Potency, µM (doses to about 41.8 µM), actives largely listed as inhibitors; 640 compounds, 78% hits; HCVcc-Cre infectious virus cell assay, luciferase, inhibition; AID 720575, 2013; shares compounds with HCV inhibitor; further: nearly all actives have a fitted effect of over 80% in size
HCV cytotox = qHTS Assay for Inhibitors of Hepatitis C Virus (HCV): Cytotoxicity Counterscreen for Cherry-picked Compounds; HCV host cell line cytotoxicity counterscreen; shares compounds with HCV inhibitor; Potency, µM (doses to about 41.8 µM), most hits filed as inhibitors; 640 compounds, 22% hits; AID 720576, 2013;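 further: 44 h compound exposure; nearly all actives have a fitted effect of over 55% in size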
Of the large screens only hits and unclear results are named; the others gave an inactive call (follow-up assays come after a bar, where shown). Most compounds without a hit are left out; they make up all but 7.9% or so of the library. Unless noted, the call rests on the fitted dose curve; in most records, active means well fitted curve in the direction sought with a large enough effect; inconclusive means small, poorly fitted or top-dose-only effect, or another doubt; inactive means no such curve, though single readings can be large; an effect the other way counts as inactive or inconclusive.

CCOCCCNC(=O)CN1C(=O)c2c(c3ccccc3n2C)C1c1ccc(OC)cc1 (stereo unspecified)	HCMV antiviral inconclusive (no result: HCV inhibitor, MARV entry inh)
CCC(=O)NC(c1cccs1)c1cc(Cl)c2cccnc2c1O (stereo unspecified)	HCMV antiviral inconclusive, HCV inhibitor 4µM (no result: LASV entry inh, MARV entry inh) | HCV inh confirm 7µM | HCV cytotox 11µM
FC(F)(F)c1nc(-c2cccs2)ncc1-c1nnnn1-c1ccc(Cl)cc1	HCMV antiviral -61, LASV entry inh 16µM, HCV inhibitor 5µM, FMDV inh 11µM, MARV entry inh inconclusive | HCV inh confirm 6.3µM | HCV cytotox inactive
CCOc1cc(NC(=S)NCC2CCCO2)c(OCC)cc1NC(=O)c1ccccc1 (stereo unspecified)	HCV inhibitor 8.9µM | HCV inh confirm inconclusive | HCV cytotox inactive
CC(NCC(=O)NCC(=O)Nc1ccc(F)cc1)c1cccc(C(F)(F)F)c1 (stereo unspecified)	none
NC(=S)NN=Cc1nccc2ccccc12	HCMV antiviral -98, LASV entry inh inconclusive, HCV inhibitor 2.8µM, MARV entry inh inconclusive | HCV inh confirm 6.3µM | HCV cytotox inconclusive
O=[N+]([O-])c1ccc(/C=[N+](\[O-])[C@@H]2CCCC[C@@H]2/[N+]([O-])=C/c2ccc([N+](=O)[O-])o2)o1	HCMV antiviral -98, LASV entry inh inconclusive, HCV inhibitor inconclusive, FMDV inh 32µM, MARV entry inh inconclusive | HCV inh confirm inconclusive | HCV cytotox inconclusive
COCC1CCCN(Cc2ccc3c(c2)CN(C(=O)c2cn4ccc(C)cc4n2)CCO3)C1 (stereo unspecified)	none (no result: HCMV antiviral, LASV entry inh, HCV inhibitor, MARV entry inh)
CCN(CC)C(=O)Cn1c(C)c(/C=C/c2cc[n+](C)cc2)c2ccccc21	none (no result: LASV entry inh, MARV entry inh)
O=C(Cc1ccc(F)cc1)N1CCC(c2nc3c(nnn3Cc3ccc(Cl)cc3)c(=O)[nH]2)CC1	none (no result: HCV inhibitor)
Cc1csc(N2CCN(c3cc4c(cc3Cl)nc(-c3ccncc3)n4CCCN3CCCC3)CC2)n1	HCV inhibitor inconclusive, FMDV inh inconclusive (no result: LASV entry inh, MARV entry inh) | HCV inh confirm 14µM | HCV cytotox inactive
Nc1ccccc1C#Cc1ccc([N+](=O)[O-])cc1	LASV entry inh inconclusive, HCV inhibitor inconclusive, MARV entry inh inconclusive | HCV inh confirm 1.8µM | HCV cytotox inactive
CC1=C(C(=O)OCC2CCCO2)C(c2ccc(C)o2)C2=C(CC(c3ccc(N(C)C)cc3)CC2=O)N1 (stereo unspecified)	HCV inhibitor inconclusive (no result: HCMV antiviral, LASV entry inh, FMDV inh)
COc1ccc2ccccc2c1CN1CCOc2ccc(CN3CCN(CCO)CC3)cc2C1	none (no result: HCMV antiviral, LASV entry inh, HCV inhibitor, MARV entry inh)
Cc1sc(NC(=O)Cc2ccc3c(c2)OCO3)nc1-c1ccc2c(c1)CCN2C(=O)c1cccc(F)c1	HCMV antiviral inconclusive, HCV inhibitor 4µM, FMDV inh inconclusive, MARV entry inh inconclusive | HCV inh confirm 3.5µM | HCV cytotox inconclusive
COc1ccc(-c2nc(CN3CCN(c4ncnc5ccccc45)CC3)c(C)o2)c(OC)c1	HCMV antiviral -82, LASV entry inh inconclusive, HCV inhibitor 5µM, FMDV inh 20µM, MARV entry inh 15µM | HCV inh confirm 5µM | HCV cytotox 7.9µM
Cc1ccccc1OCCN1C(=O)c2ccccc2C1=O	none (no result: FMDV inh)
COc1ccc(CCNc2ncnc3[nH]ncc23)cc1OC	HCMV antiviral inconclusive, HCV inhibitor inconclusive, FMDV inh 18µM, MARV entry inh inconclusive | HCV inh confirm 8.9µM | HCV cytotox inactive
CCOc1cc(C2CC(=O)Nc3nc(SCc4ccccc4)[nH]c(=O)c32)ccc1O (stereo unspecified)	none (no result: HCV inhibitor)
COc1ccc2c(c1)-c1nc(N)sc1CC2	HCMV antiviral inconclusive, HCV inhibitor inconclusive
CN1CCc2c(n(CC(O)CNCc3ccccc3)c3ccccc23)C1=O (stereo unspecified)	HCV inhibitor inconclusive (no result: LASV entry inh, MARV entry inh)
C[C@H]1CCCCO[C@H](CN(C)C(=O)C2CCCCC2)[C@@H](C)CN([C@@H](C)CO)C(=O)c2cc(NC(=O)NC3CCCCC3)ccc2O1	none (no result: LASV entry inh, HCV inhibitor, MARV entry inh)
Cc1ccc(CSc2nccc(-c3c(C)nc4ccccn34)n2)cc1	HCV inhibitor 5.6µM, FMDV inh inconclusive (no result: LASV entry inh, MARV entry inh) | HCV inh confirm 25µM | HCV cytotox inactive
COc1cccc(NC(=O)c2oc3ccccc3c2NC(=O)C2CC2)c1	LASV entry inh inconclusive, HCV inhibitor inconclusive, MARV entry inh inconclusive | HCV inh confirm inconclusive | HCV cytotox inactive
Cc1ccc(-n2nnnc2SCCNS(=O)(=O)c2ccccc2)cc1C	HCV inhibitor inconclusive, MARV entry inh inconclusive (no result: FMDV inh) | HCV inh confirm 14µM | HCV cytotox inactive
Cc1nc(-c2ccc(C(=O)Nc3cccc(Br)c3)cc2)cs1	HCMV antiviral -68, HCV inhibitor 4.5µM (no result: LASV entry inh, MARV entry inh) | HCV inh confirm 2.8µM | HCV cytotox 4µM
COc1cc(NC(=O)c2ccc(-n3cnc4cccnc43)cc2)cc(OC)c1	none (no result: HCV inhibitor, MARV entry inh)
Cc1cnc(C=NNC(N)=S)c2cccc(N)c12	LASV entry inh 8.9µM, HCV inhibitor inconclusive, MARV entry inh 7.1µM | HCV inh confirm inconclusive | HCV cytotox inactive
CN1CCN(c2ccc(CNS(=O)(=O)Cc3cccc(C(F)(F)F)c3)cc2)CC1	HCMV antiviral inconclusive, HCV inhibitor 5.6µM, FMDV inh inconclusive (no result: LASV entry inh, MARV entry inh) | HCV inh confirm 5.6µM | HCV cytotox 2.5µM
CCN(CC(=O)Nc1c(F)cccc1F)C(=O)C1CC1	none
O=C(Nc1ccc(Cl)cc1)N[C@@H]1c2c(ccc3ccccc23)OC[C@@H]1CO	HCMV antiviral inconclusive, HCV inhibitor inconclusive, MARV entry inh inconclusive | HCV inh confirm inconclusive | HCV cytotox inconclusive
COCCNC(=O)Cn1c(=O)c2cccn2c2ccc(F)cc21	none (no result: HCV inhibitor, MARV entry inh)
CCc1nn(C(C)C(=O)N2CCc3ccccc3C2)c(=O)c2cc3occc3n12 (stereo unspecified)	none
CC1=CC[C@@H](COc2ccccc2)O[C@@]2(C1)C(=O)N(Cc1ccc(F)cc1)c1ccccc12	none (no result: HCMV antiviral, LASV entry inh, HCV inhibitor, FMDV inh)
COc1ccc(CN2CCC(N(CCc3ccccc3)Cc3ccccc3)CC2)c(OC)c1	HCMV antiviral -99, HCV inhibitor 2.5µM, FMDV inh 18µM, MARV entry inh inconclusive (no result: LASV entry inh) | HCV inh confirm 7µM | HCV cytotox inconclusive
CCn1c(SCC(=O)N/N=C/C=C\c2ccccc2[N+](=O)[O-])nnc1-c1ccccc1	HCV inhibitor inconclusive
COc1cccc(NC(=O)Nc2ccc(Cc3ccncc3)cc2)c1	HCMV antiviral inconclusive, HCV inhibitor inconclusive, MARV entry inh inconclusive | HCV inh confirm inconclusive | HCV cytotox inactive
Cc1ccc(-c2n[nH]c(=O)c3ccccc23)cc1S(=O)(=O)NCC1CCCO1 (stereo unspecified)	none
C/C(=N\Nc1ccc2nncn2n1)c1ccccn1	HCMV antiviral -96, LASV entry inh inconclusive, HCV inhibitor 2µM, MARV entry inh inconclusive | HCV inh confirm 5.6µM | HCV cytotox inconclusive
COc1ccc(/C=N\NC(=O)c2ccccc2Br)cc1COc1c(F)c(F)cc(F)c1F	HCMV antiviral -81, LASV entry inh inconclusive, HCV inhibitor 5µM, MARV entry inh 6.3µM | HCV inh confirm 4.4µM | HCV cytotox 22µM
N#C/C(=C\c1cc([N+](=O)[O-])c(N2CCCCC2)cc1N1CCCCC1)c1nn(-c2ccccc2)c(N)c1C#N	HCV inhibitor inconclusive | HCV inh confirm 10µM | HCV cytotox inactive
